In PubChem BioAssay AID2172 (The Scripps Research Institute Molecular Screening Center, 2009) one finds IC50 data, which are given here for one compound.

The assay in a line: DNA intercalator displacement (FID) – biochemical, fluorescence, counter-screen for HCV NS3 helicase inhibitor project, dose response (AID 2172). As to conditions: fluorescent intercalator displacement from DNA.

The list shows a part of the results. A number with no mark means an inactive call. The rule behind the calls is not given here.

For `COc1ccc(N2C(=O)/C(=C/c3ccco3)C(=O)NC2=S)cc1`, the IC50 was 28.9 µM.
